Assay outcomes from PubChem BioAssay.
AT treatment: potential ataxia-telangiectasia treatments restoring KAP-1 phosphorylation; 320,000 compounds, 0.19% hits; F2112 A-T fibroblasts, KAP-1 phosphorylation AlphaLISA; neocarzinostatin DNA damage 30 min before lysis; Potency, µM (titrated, usually from 57.5 µM), most hits filed as activators; also: nearly all actives have a fitted effect of over 45% in size
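ATM-like activity read as KAP-1 phosphorylation via AlphaLISA donor/acceptor antibody pairs after lysis and 6 hr at 25C. Cells were ATM-null patient fibroblasts (F2112, hTERT), dosed 60 min, then exposed to the DSB inducer NCS for 30 min.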
TSG101-PTAP inh: blocks PTAP/TSG101 interaction to inhibit HIV-1 budding; 340,000 tested, under 10 active; Potency, µM (highest dose often 115 µM), usual class: inhibitors; Fluorescence polarization, FITC-PTAP peptide / Tsg101 binding; Q99816; active = well fitted inhibition curve with a large enough effect in the main read-out, with a control signal flat, not every such curve was filed as active; inconclusive = small, poorly fitted or top-dose-only effect, or effect the other way, or a change in a side signal; inactive = no such curve, though single readings can be large or run the other way
Target sequence (Q99816 whole entry, looked up): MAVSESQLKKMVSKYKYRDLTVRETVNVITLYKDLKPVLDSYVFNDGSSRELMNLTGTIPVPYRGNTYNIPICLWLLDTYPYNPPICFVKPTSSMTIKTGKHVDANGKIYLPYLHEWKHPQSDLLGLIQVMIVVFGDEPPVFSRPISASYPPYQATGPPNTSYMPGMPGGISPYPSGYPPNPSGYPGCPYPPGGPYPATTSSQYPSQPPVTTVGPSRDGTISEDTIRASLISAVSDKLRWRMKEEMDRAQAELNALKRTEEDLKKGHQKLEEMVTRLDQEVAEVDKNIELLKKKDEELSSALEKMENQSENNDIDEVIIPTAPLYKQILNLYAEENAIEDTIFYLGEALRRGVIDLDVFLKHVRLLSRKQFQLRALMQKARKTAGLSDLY
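Steps: Tsg101 binding domain dispensed (10 uM final), compounds pinned in DMSO, FITC-labeled PTAP-motif peptide added (50 nM final); after 20 min binding at room temperature, polarization measured.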
Pin1 inh: inhibitors of human Pin1. Potency, µM (highest dose often 115 µM), hits mostly inhibitors. 390,000 compounds, 0.009% hits. Pin1 FP peptide displacement, HiFluor488, 10 min. AID 504891; active = well fitted inhibition curve with a large enough effect in the polarisation, with a control signal flat, not every such curve was filed as active; inconclusive = small, poorly fitted or top-dose-only effect, or effect the other way, or a change in a side signal; inactive = no such curve, though single readings can be large or run the other way; the % refers to the polarisation
Target sequence (Q13526 whole entry, looked up): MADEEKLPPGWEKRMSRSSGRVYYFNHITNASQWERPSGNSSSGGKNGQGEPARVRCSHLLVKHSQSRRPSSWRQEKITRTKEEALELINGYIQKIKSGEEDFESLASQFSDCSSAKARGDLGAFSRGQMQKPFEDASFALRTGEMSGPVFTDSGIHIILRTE
PKM2 activator: increases activity of human pyruvate kinase M2; AID 1631; purified PKM2, Kinase-Glo ATP luminescence, activation; response scale: 0% is enzyme alone, no compound; 260,000 compounds, 0.34% hits; P14618; Potency, µM (highest dose often 57.5 µM), actives largely listed as activators; also: nearly all actives have a fitted effect of over 55% in size
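Purified hPK-M2 (>95% pure) converted ADP (0.1 mM final) to ATP with 0.5 mM PEP in 50 mM imidazole pH7.2, KCl, MgCl2, Tween 20, BSA; 1 h at room temperature. ATP detected by Kinase-Glo luminescence.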
Of the large screens only hits and unclear results are named; the others gave an inactive call. Shown are actives, neighbours in structure and some others; about 0.39% of the full set was active somewhere. Unless noted, calls follow the shape of the dose curve; as a rule, active = well fitted activation curve with a large enough effect; inconclusive = small, poorly fitted or top-dose-only effect; inactive = no such curve, though single readings can be large or run the other way.

O=c1[nH]c2ccc(S(=O)(=O)N3CCN(S(=O)(=O)c4ccc5c(c4)OCCO5)CC3)cc2[nH]c1=O	none (no result: AT treatment, TSG101-PTAP inh, PKM2 activator)
Cc1cc(C)c2cc(C(O)c3nnnn3Cc3ccccc3)c(=O)[nH]c2c1 (stereo not drawn)	PKM2 activator 13µM
CCCN(C(=O)c1cc2c(s1)CCC2)c1c(N)n(Cc2ccccc2)c(=O)[nH]c1=O	Pin1 inh inconclusive, PKM2 activator 22µM
C/C(=C\c1cccc(Br)c1)C(=O)c1c(C)cc(C)[nH]c1=O	none (no result: PKM2 activator)
NC(=O)C1CCN(c2nccc(-c3ccc4c(c3)OCCO4)n2)CC1	none (no result: AT treatment, TSG101-PTAP inh, PKM2 activator)
Cc1cc(C)n(-c2ccc(S(=O)(=O)N3CCCC3)cc2[N+](=O)[O-])n1	none
CCOc1ccc(NC(=O)CSc2ncn[nH]2)c([N+](=O)[O-])c1	PKM2 activator 16µM
O=C(Nc1ccc(Cl)cn1)c1cc2c(s1)-c1ccccc1OC2	AT treatment 16µM
CCc1ccc(NC(=O)CNCc2ccc(OC)c(OC)c2)cc1	AT treatment 0.71µM (no result: PKM2 activator)
COc1ccccc1-c1cn(-c2ccccc2)c(=S)[nH]1	none (no result: PKM2 activator)
O=[S+]1([O-])N=C(Oc2cccnc2)c2ccccc21	none (no result: AT treatment, TSG101-PTAP inh, PKM2 activator)
O=C(Nc1ccc(-c2nc3cccnc3s2)cc1)c1cccnc1Cl	AT treatment 14µM
CC(=O)Oc1ccc(S(=O)(=O)c2ccc(OC(C)=O)cc2)cc1	PKM2 activator 14µM
Cc1cc2c(s1)c1cnn(Cc3cccc(C(F)(F)F)c3F)c(=O)c1n2C	none (no result: AT treatment, TSG101-PTAP inh, PKM2 activator)
COC(=O)[C@@H]1C[C@@]2(O)[C@@H](O)[C@@H](O)[C@@H](O)C[C@H]2N1Cc1ccc(Cl)cc1	AT treatment 40µM
COc1cc(F)c(S(=O)(=O)N2CCCN(S(=O)(=O)c3ccc4c(c3)OCCO4)CC2)c(F)c1	none (no result: AT treatment, TSG101-PTAP inh, PKM2 activator)
O=C(Oc1ccc(OC(=O)c2ccco2)c(S(=O)(=O)c2ccc(Br)cc2)c1)c1ccco1	PKM2 activator 4.5µM
COc1ccccc1C1=NC(c2ccccc2)CN1c1ccccc1 (stereo not drawn)	AT treatment 28µM (no result: PKM2 activator)
O=C1C2C3C=CC(CO)(O3)C2C(=O)N1c1ccccc1-c1ccccc1 (stereo not drawn)	PKM2 activator 32µM
O=C1N(Cc2ccc(F)cc2)CCN1c1ccc(F)cc1	none
COc1ccccc1C(=O)Nc1cccc(NC(C)=O)c1	none
CC(=O)Oc1ccc(N2C(=O)C3C4C=CC(CO)(O4)C3C2=O)cc1 (stereo not drawn)	PKM2 activator inconclusive (no result: AT treatment)
O=C1c2ccccc2C(=O)N1c1cccc(=O)[nH]1	none (no result: AT treatment, TSG101-PTAP inh, PKM2 activator)
C=CC[C@@H]1Cc2c(Br)ccc(Br)c2[C@@H](CC=C)N1	AT treatment 40µM
COc1ccccc1N1CCN(C(=O)CNC(=O)c2cn(-c3ccccc3OC)c(=O)c3ccccc23)CC1	none (no result: PKM2 activator)
C(=C1/CCCC2=C1Nc1ncnn1C2c1ccccc1)/c1ccccc1 (stereo not drawn)	AT treatment 40µM (no result: TSG101-PTAP inh, Pin1 inh)
CC(=O)N1CCN(c2nc(-c3ccc(Br)cc3)cs2)CC1	none (no result: AT treatment, TSG101-PTAP inh, PKM2 activator)
Cc1ccc(/C(C#N)=C\c2ccc(N3CCOCC3)o2)cc1	Pin1 inh inconclusive, PKM2 activator 2.8µM
COc1ccc2nc(C)cc(Nc3ccc(C(=O)O)cc3)c2c1	AT treatment 10µM (no result: PKM2 activator)
CCc1nc(SCC(=O)Nc2ccc(OC)cc2[N+](=O)[O-])n[nH]1	PKM2 activator 25µM
COC(=O)CCc1c(C)c(C(=O)c2cc(OC)c(OC)c(OC)c2)c2ccccn12	AT treatment 3.5µM (no result: PKM2 activator)
O=C(O)c1cc(O)c2c(c1)[C@H]([C@H]1c3cc(C(=O)O)cc(O)c3C(=O)c3c(O[C@@H]4O[C@H](CO)[C@@H](O)[C@H](O)[C@H]4O)cccc31)c1cccc(OC3O[C@H](CO)[C@@H](O)[C@H](O)[C@H]3O)c1C2=O (stereo partly drawn)	Pin1 inh 0.71µM (no result: PKM2 activator)
O=[S+]([O-])(c1ccc2c(c1)OCCO2)N1CCN([S+](=O)([O-])c2ccc(F)cc2Br)CC1	none (no result: AT treatment, TSG101-PTAP inh, PKM2 activator)
CC(=O)N=c1sccn1CC(O)c1ccc(Br)cc1 (stereo not drawn)	none
Cc1nn(Cc2ccccc2)c(C)c1/C=N/NC(=O)c1ccccc1O	AT treatment 32µM
Cc1csc(SCC(=O)Nc2cc(S(=O)(=O)N3CCOCC3)ccc2N2CCOCC2)n1	none
Cc1csc(SCC(=O)c2ccc(S(=O)(=O)N3CCOCC3)cc2)n1	Pin1 inh inconclusive, PKM2 activator 28µM
N#Cc1c(-c2ccc(Cl)cc2)no[n+]1[O-]	none (no result: AT treatment, TSG101-PTAP inh, PKM2 activator)
CCc1ccc(NC(=O)c2cnn3c(C)cc(C)nc23)cc1	none (no result: AT treatment, TSG101-PTAP inh, PKM2 activator)
O=C(NCCNc1nccc(C(F)(F)F)n1)c1cccc(C(F)(F)F)c1	none
S=C(Nc1ccccc1)N1CCCCCC1	none
C/C(=C\c1ccc(C)o1)C(=O)c1c(C)cc(C)[nH]c1=O	PKM2 activator 10µM
Clc1ccc(CN2CC[C@H]3C=CCc4cccc(c43)C2)cc1	AT treatment 35µM, Pin1 inh inconclusive (no result: PKM2 activator)
COc1ccc(-c2cc(C(=O)Nc3cccc(Cl)c3)no2)cc1	AT treatment 10µM (no result: PKM2 activator)
COc1ccccc1-n1cc(C(=O)NCC(=O)N2CCN(c3ccccn3)CC2)c2ccccc2c1=O	AT treatment 22µM, Pin1 inh inconclusive
Cn1cc(C(=O)N/N=C/c2ccc3c(c2)OCO3)c2ccccc21	AT treatment 22µM
Nc1ccc(S(=O)(=O)N2CCN(S(=O)(=O)c3c(F)cccc3F)CC2)cc1	none (no result: AT treatment, TSG101-PTAP inh, PKM2 activator)
CC(C)(C)c1ccc(C(=O)NCC(=O)OC(C(=O)Nc2cc(C(F)(F)F)ccc2Cl)c2ccccc2)cc1 (stereo not drawn)	none (no result: AT treatment, TSG101-PTAP inh, PKM2 activator)
O=S1(=O)N=C(OCc2ccccc2)c2ccccc21	none (no result: AT treatment, TSG101-PTAP inh, PKM2 activator)
COc1ccc(NC(=O)CSc2n[nH]c(-c3ccncc3)n2)c([N+](=O)[O-])c1	none
Cc1ccccc1N(C)C1=N[S+](=O)([O-])c2ccccc21	none (no result: AT treatment, TSG101-PTAP inh, PKM2 activator)
COc1ccc(C2Nc3ccccc3C(=O)N2Cc2ccccc2)cc1COc1ccc(F)cc1 (stereo not drawn)	none (no result: AT treatment, TSG101-PTAP inh, PKM2 activator)
CCOC(=O)N1CCC(NC(=O)c2ccc3c(c2)sc2nc(-c4ccccc4)cn23)CC1	AT treatment 20µM
Cc1ccc(C(C)C)c(OCC(=O)N/N=C/c2ccc(S(=O)(=O)O)o2)c1	AT treatment 14µM
Cc1occc1-c1nnc(SCC(=O)c2c[nH]c3ccccc23)n1C	PKM2 activator 25µM
Cc1c(NC(=O)c2cnn3c(C(F)(F)F)cc(-c4ccco4)nc23)c(=O)n(-c2ccccc2)n1C	AT treatment 16µM
COc1ccc(C(C)(C)C)cc1NC(=O)c1[nH]c(C)c(C(C)=O)c1C	Pin1 inh inconclusive, PKM2 activator 18µM
O=C(N/N=C/c1ccc2c(c1)OCO2)c1cccc2ccccc12	none
CCCc1ccc(Oc2cc(C)nc(N3CCOCC3)n2)cc1	AT treatment 25µM, Pin1 inh inconclusive
CC1CCc2c(sc(/N=C/c3cccnc3)c2C(N)=O)C1 (stereo not drawn)	none
CCOc1ccc(NC(=S)N=Nc2c(O)[nH]c3ccccc23)cc1	none
O=C(O)c1cnn2c(C(F)(F)F)cc(-c3ccco3)nc12	Pin1 inh inconclusive
Cn1ccs/c1=N\S(=O)(=O)c1ccc(Br)cc1	PKM2 activator 16µM
